# Compound activity: PubChem, National Center for Advancing Translational Sciences (NCATS)
# ERK EGF block: inhibitors of EGF-stimulated ERK signaling pathway | Potency, µM (doses to about 11.5 µM), most hits filed as inhibitors | 130,000 compounds, 0.41% hits | AID 1454 | HEK293-V1b, EGF-stimulated phospho-ERK AlphaScreen; active = well fitted inhibition curve with a large enough effect; also: nearly all actives have a fitted effect of over 55% in size
#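 Homogeneous cell-based phospho-ERK assay: HEK293/V1b cells in 1% FBS, compound 30 min then EGF 5 min, AlphaScreen luminescence. Activity normalized between DMSO and 25 nM EGF controls; AC50 from Hill modelling.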
# Numbers stand for hits; 0 = inactive. Many of the other results were omitted from the sample, so hits are more common in it than they were.
SMILES,ERK EGF block
CC1=CC(=O)C2=C(C)CC[C@@H]3[C@@H](OC(=O)[C@H]3C)[C@H]12,0
COc1cc2c(cc1OC)-c1cc3nc4ccccc4nc3n1C(C)(C)C2,0
O=C1c2ccccc2-c2cccc(C(=O)N3CCCCC3)c21,0
CCC(CC)Nc1ccc(C(CC(N)=O)NC(=O)Cc2ccc(Br)cc2)cc1[N+](=O)[O-] (configuration not stated),0
CC(c1ccccc1)N1C(=O)/C(=C/c2ccncc2)SC1=S (configuration not stated),22µM
CN(C)CCCN(C(=O)c1sc2ccccc2c1Cl)c1nc2ccc(F)cc2s1,0
COc1ccc2c(c1)O[C@@H](c1cccc(C(F)(F)F)c1)[C@H](OC(=O)NCCOc1ccccc1)C2=O,0
CCCCC[C@H](O)/C=C/C=C\C/C=C\CCCCCCC(=O)O,0
Cc1ccc(C)c(NC(=O)COC(=O)c2cccc3c2C(=O)c2ccccc2C3=O)c1,0
C=C[C@@H]1CN2CC[C@@H]1C[C@@H]2[C@@H](O)c1ccnc2ccc(OC)cc12,0
O=C1c2cccc3cccc(c23)C(=O)N1CCN1CCN(C(=S)Nc2ccc(Cl)cc2)CC1,0
Cc1cccc(OCC(=O)N2CCN(c3nnc(-c4ccccc4)c4ccccc34)CC2)c1,0
CC(C)[C@H](NC(=O)c1ccccc1)C(=O)OCc1nc2scc(-c3ccccc3)c2c(=O)[nH]1,35µM
Cc1nc(NCc2ccccc2)c2nc(-c3ccccc3)n(CCCN3CCCCC3C)c2n1 (configuration not stated),0
CCCCCCCCCCCCCCCC(=O)NCC(=O)O,0
CC(=O)Nc1ccc(Oc2ccccc2)cc1,0
CCN(CC)CCCCn1c(-c2ccccc2)nc2c(N(CCOC)CCOC)nc(C)nc21,0
CCOC(=O)CNC(=O)O[C@@H]1C(=O)c2cc(OC)ccc2O[C@H]1c1ccc(OC)c(Br)c1,0
CC(C)(C)c1cc[n+](C2=C([O-])c3ccccc3C(=O)/C2=N\S(=O)(=O)c2cccs2)cc1,0
O=C(O)C(Oc1ccc2ccc(=O)oc2c1)c1ccccc1 (configuration not stated),0
CN(C)CCCN(C(=O)c1ccc2c(c1)CCCC2)c1nc2ccc(Cl)cc2s1,20µM
CN1CCN(c2ccc(C(CC(N)=O)NC(=O)Cc3ccc(Br)cc3)cc2[N+](=O)[O-])CC1 (configuration not stated),0
O=C(/C=C(\O)c1ccccc1)c1ccccc1O,0
Cc1cc(C)c(Nc2cc(S(=O)(=O)O)c(N)c3c2C(=O)c2ccccc2C3=O)c(C)c1,22µM
COc1cccc([C@@H]2Oc3ccc(OC)cc3C[C@H]2OC(=O)Nc2cc(OC)c(OC)c(OC)c2)c1,0
SMILES,ERK EGF block
O=C(c1ccc(CSc2nc3ccncc3[nH]2)cc1)N1CCN(c2cccc(Cl)c2)CC1,18µM
COc1cccc(CNc2nc(-c3cccnc3)nc3ccccc23)c1,0
CCOC(=O)CNC(=O)O[C@@H]1C(=O)c2cc(Br)ccc2O[C@H]1c1cccc(OC)c1,0
C=C/C1=C/Cc2ccccc2[C@H](C[N+](=O)[O-])C(C(C)=O)(C(=O)OC)C1 (some centres not stated),0
COC(=O)CCC(=O)OC1(C)C(=O)C=C2C=C(CCCNC(=O)OC(C)(C)C)OC=C2C1=O (configuration not stated),0
COc1ccc(C(=O)OC2CC3CC[C@H](C2)N3C(C)=O)cc1OC (some centres not stated),0
Cc1ccc(NC(=S)NC2CCN(Cc3ccccc3)CC2)c(C)c1,0
CCOc1ccc(-c2csc(/C(C#N)=C\c3ccc(O)c([N+](=O)[O-])c3)n2)cc1,13µM
CCCCCCCCCCCCCCCCCCOC[C@@H](O)COP(=O)([O-])OCC[N+](C)(C)C,0
Cc1ccc(C2=NOC(=O)/C2=C\C=C\c2ccccc2)cc1,32µM
C=C(C(=O)OCC)C(=O)c1ccccc1,0
C=CC[n+]1ccc(/C=C2\C=Cc3cc(C)ccc3N2CC)c2ccccc21,14µM
CCCCC[C@H](O)/C=C/C1=C(C/C=C\CCCC(=O)O)C(=O)CC1,0
Cc1cc(C)c(NC(=O)COC(=O)c2cccc3c2C(=O)c2ccccc2C3=O)c(C)c1,0
CCOC(=O)c1c(NC(=O)c2ccc(C)cc2)sc2c1CC(C)(C)NC2(C)C,0
CC(C)C[C@@H](CC(=O)N[C@@H](CCC(=O)O)CC(=O)O)NC(=O)[C@@H]1CCCC[C@H]1NC(=O)C[C@@H](NC(=O)C[C@H](Cc1ccccc1)NC(=O)[C@@H]1CCCC[C@H]1N)C(C)C,0
O=C(O)[C@H]1CCCN(CCC=C(c2ccccc2)c2ccccc2)C1,0
COc1ccc2c(c1)C(=O)[C@H](OC(=O)NCc1ccco1)[C@@H](c1ccc(OC)c(Br)c1)O2,0
C=CCOC(=O)N[C@@H](c1ccccc1)[C@@H](C)[N+](=O)[O-],0
Cc1ccccc1Nc1oc(-c2ccccc2)nc1CCc1ccccc1,0
CCc1c2c(nc3cccc(C(C)C)c13)-c1cccc(=O)n1C2,0
CC(=O)NC(=S)Nc1ccccc1N1CCN(C(=O)c2ccccc2)CC1,32µM
CCC(/C=C1\Sc2ccc(OC)cc2N1CCO)=C\c1sc2ccc(OC)cc2[n+]1CCO,14µM
